Rows were chosen to be rich in hits. Some 1.7% of all compounds tested hit in one or more screens of this group.
KCNH2 WT inh = inhibitors of human wildtype KCNH2 potassium channel; Q12809; activity change, % at 1.84 µM; U2OS, BacMam KCNH2, thallium flux FluxOr; hits give low values; AID 720551; 0.37% of 340,000 active;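 active means maximum activity change below -70%; inconclusive means maximum activity change between -70% and -50%; inactive means maximum activity change above -50%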
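U2OS cells transduced with wild-type KCNH2 virus are loaded with FluxOr dye for 45 min, and thallium flux is measured in kinetic reads before and after stimulation buffer. Rate constants are normalized to DMSO controls.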
FBPA coupling cs = inhibits coupling enzyme system, counter-screen for aldolase hits; coupling enzyme system counterscreen, AmpLite Red fluorescence; activity change, negative = inhibition, % at 58.2 µM, hits read low; 0.67% of 290,000 active; AID 2472; in the data active means activity change below about -30%
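Counterscreen lacking aldolase: glyceraldehyde-3-phosphate coupling-enzyme reagent preincubated 10 min at RT with compound (at 57.5 uM final), then substrate/coupling system with AmpLite Red added; fluorescence read at 525/598 nm after 20 min RT.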
USP1 inh = USP1/UAF1 (human) deubiquitinase inhibition; 0.23% of 390,000 active; recombinant USP1/UAF1, Ub-Rhodamine cleavage fluorescence; AID 743255; Potency, µM (doses to about 57.1 µM), usual class: inhibitors; O94782; active means well fitted inhibition curve with a large enough effect; inconclusive means small, poorly fitted or top-dose-only effect; inactive means no such curve, though single readings can be large or run the other way; further: nearly all actives have a fitted effect of over 60% in size
Target sequence (O94782 whole entry, looked up): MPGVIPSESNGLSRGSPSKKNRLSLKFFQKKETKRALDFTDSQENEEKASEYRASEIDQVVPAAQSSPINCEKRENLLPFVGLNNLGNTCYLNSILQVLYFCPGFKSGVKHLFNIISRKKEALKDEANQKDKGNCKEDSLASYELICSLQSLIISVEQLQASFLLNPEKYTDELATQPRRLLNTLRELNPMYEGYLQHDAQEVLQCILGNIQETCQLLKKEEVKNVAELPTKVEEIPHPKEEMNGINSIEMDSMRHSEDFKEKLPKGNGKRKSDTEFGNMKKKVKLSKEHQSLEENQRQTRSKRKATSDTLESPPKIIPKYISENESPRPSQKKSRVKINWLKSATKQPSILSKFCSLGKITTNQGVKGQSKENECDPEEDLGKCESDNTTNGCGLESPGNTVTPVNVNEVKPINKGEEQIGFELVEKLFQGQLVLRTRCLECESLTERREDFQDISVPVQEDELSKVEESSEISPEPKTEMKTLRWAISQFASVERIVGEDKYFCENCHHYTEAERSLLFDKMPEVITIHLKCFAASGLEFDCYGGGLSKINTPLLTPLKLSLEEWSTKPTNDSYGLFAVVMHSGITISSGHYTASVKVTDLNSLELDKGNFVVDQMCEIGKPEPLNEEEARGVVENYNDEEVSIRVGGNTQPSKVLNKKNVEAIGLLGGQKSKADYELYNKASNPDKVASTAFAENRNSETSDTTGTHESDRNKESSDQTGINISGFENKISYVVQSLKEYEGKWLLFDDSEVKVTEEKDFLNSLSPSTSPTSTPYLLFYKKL
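1 nM enzyme complex + cpd, 15 min RT; start with Ub-Rho 150nM final; kinetic fluorescence ex 480/em 540, 6 reads q60 s. Buffer 50mM HEPES pH 7.8, 0.5mM EDTA, 0.1 mg/ml BSA, 1mM TCEP, 0.01% Tween-20.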
KCNH2 3.1 inh = KCNH2 3.1 (human) potassium channel inhibition | U2OS KCNH2 3.1, thallium flux FluxOr; hits give low values | activity change, % (tested at about 1.8 µM) | 0.95% of 340,000 active | AID 720553;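 active means maximum activity change below -70%; inconclusive means maximum activity change from -70% to -50%; inactive means maximum activity change above -50%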;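 further: thallium influx rate constant from kinetic fluorescence after stimulation buffer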
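Thallium flux via FluxOr fluorescence (Red40 quencher, 45 min loading) in U2OS cells virally expressing the KCNH2 3.1 isoform (1.77 x 10^8 /mL virus, overnight at 37 C). Rate constants from 2-min kinetic reads post-stimulation, normalised to positive and negative controls.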
Giardia killer = Giardia lamblia killing | Giardia lamblia trophozoite viability | activity change, % at 7.66 µM, hits read low | 0.15% of 340,000 active; in the data active means activity change below about -80%; inconclusive means between about -30% and that limit;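 further: parasites exposed to compound for two days anaerobically before the ATP read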
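Anaerobic 48 hrs incubation at 37 deg C of 100 trophozoites/well with test compounds; ATPLite 1-Step luminescence, 15-30 min RT, reports cellular ATP as viability.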
A number is an active result.

For Cc1csc(SCC(=O)c2c(N)n(CC(C)C)c(=O)n(C)c2=O)n1 the results were KCNH2 WT inh -325, FBPA coupling cs inactive, USP1 inh inactive, KCNH2 3.1 inh inactive and Giardia killer inactive.
For O=C(/C=C/c1cn(CC(O)CN2CCCCCC2)c2ccccc12)c1cccs1 (configuration not stated) the results were KCNH2 WT inh inactive, FBPA coupling cs inactive, USP1 inh inconclusive, KCNH2 3.1 inh -86 and Giardia killer inactive.
Screening Cc1ccc2cccc(Oc3ncnc4scc(-c5ccccc5)c34)c2n1 returned KCNH2 WT inh inactive, FBPA coupling cs inactive, USP1 inh inactive, KCNH2 3.1 inh inactive and Giardia killer inconclusive.
`COc1ccc2[nH]c(=O)c(CNc3ccccc3OC)cc2c1` gave KCNH2 WT inh inactive, FBPA coupling cs -34.2, USP1 inh inactive, KCNH2 3.1 inh inactive and Giardia killer inactive.
CCC(=O)c1ccccc1OCCCN1CCC(Cc2ccccc2)CC1 was read as KCNH2 WT inh -131, FBPA coupling cs inactive, USP1 inh inactive, KCNH2 3.1 inh -100 and Giardia killer inactive.
`COc1ccc(-c2oc3ccccc3c(=O)c2O)cc1` gave FBPA coupling cs inactive.
Screening COc1cccc(C2C(C(=O)/C=C/c3ccco3)=C(O)C(=O)N2CCN2CCOCC2)c1 (configuration not stated) returned KCNH2 WT inh inactive, FBPA coupling cs -33, USP1 inh inactive, KCNH2 3.1 inh inactive and Giardia killer inactive.
Screening CCOC(=O)c1c(C)oc2c1c(CN1CCN(CCO)CC1)c(O)c1ccccc12 returned KCNH2 WT inh inactive, FBPA coupling cs inactive, USP1 inh inactive, KCNH2 3.1 inh inactive and Giardia killer inactive.
`CC(C)Cn1c(SCC(=O)c2c(N)n(C)c(=O)n(C)c2=O)nc2ccccc21` gave KCNH2 WT inh -116, FBPA coupling cs inactive, USP1 inh inactive, KCNH2 3.1 inh inactive and Giardia killer inactive.
For COc1ccc(/C=N/Nc2cc(=O)n(C)c(=O)n2C)cc1OC the results were KCNH2 WT inh inactive, FBPA coupling cs -35, USP1 inh inactive, KCNH2 3.1 inh inactive and Giardia killer inactive.
OC(COC(c1ccc(Cl)cc1)c1ccc(Cl)cc1)CN1CCN(c2ccccn2)CC1 (configuration not stated) was read as KCNH2 WT inh active, FBPA coupling cs inactive, USP1 inh inactive, KCNH2 3.1 inh -99 and Giardia killer inactive.
`CCOC(=O)c1c(C)nc2c(c1-c1cc(OC)ccc1OC)C(=O)c1ccccc1-2` gave KCNH2 WT inh inactive, FBPA coupling cs inactive, USP1 inh inactive, KCNH2 3.1 inh inactive and Giardia killer inactive.
Screening COc1ccc(C(=O)C2CCCN(Cc3cccn3-c3nccs3)C2)cc1F (configuration not stated) returned KCNH2 WT inh -103, FBPA coupling cs inactive, USP1 inh inactive, KCNH2 3.1 inh -117 and Giardia killer inactive.
`CCOc1cc(/C=C(\C#N)C(=O)Nc2cccc(C(=O)O)c2)cc(Br)c1OC(=O)c1ccc(OC)cc1` gave KCNH2 WT inh inactive, FBPA coupling cs inactive, USP1 inh inactive, KCNH2 3.1 inh -111.6 and Giardia killer inactive.
For CCOC(=O)Cc1csc(NC(=S)NC(=O)c2ccccc2)n1 the results were KCNH2 WT inh inactive, FBPA coupling cs inactive, USP1 inh inactive, KCNH2 3.1 inh inactive and Giardia killer inactive.
O=c1c(N2CCOCC2)c(N2CCOCC2)c1=O was read as KCNH2 WT inh inactive, FBPA coupling cs inactive, USP1 inh inactive, KCNH2 3.1 inh inactive and Giardia killer inactive.
`Oc1ccc(NCc2ccc(OCc3ccccc3Cl)cc2)cc1` gave USP1 inh 32µM.
For O=[N+]([O-])c1ccc(Sc2cccc3cccnc23)c([N+](=O)[O-])c1 the results were KCNH2 WT inh inactive, FBPA coupling cs -47, USP1 inh inactive, KCNH2 3.1 inh inactive and Giardia killer inactive.
For CC1CCN(CCCOc2ccc(OCc3ccccc3)cc2)CC1 the results were KCNH2 WT inh inactive, FBPA coupling cs inactive, USP1 inh inactive, KCNH2 3.1 inh -80 and Giardia killer inactive.
`CN(C)c1ccc(CN(CC2CCCO2)C(=O)c2ccc(Br)cc2)cc1` (configuration not stated) gave USP1 inh inactive.
Cc1cccc(-c2cccc(-c3cc(=O)oc4cc5c(cc34)OCO5)c2)c1 was read as FBPA coupling cs inactive.
For Cn1c(=O)n(C)c2cc(N3CCCCC3)c(NC(=O)c3ccc(C(C)(C)C)cc3)cc21 the results were USP1 inh inactive.
CC1=C(C(=O)N2CCOCC2)C(c2ccc(O)cc2)NC(=S)N1 (configuration not stated) was read as KCNH2 WT inh inactive, FBPA coupling cs inactive, USP1 inh inactive, KCNH2 3.1 inh inactive and Giardia killer inactive.
Oc1ccc2c(c1)C1CCCC1(N1CCOCC1)O2 (configuration not stated) was read as KCNH2 WT inh inactive, FBPA coupling cs -37, USP1 inh inactive, KCNH2 3.1 inh inactive and Giardia killer inactive.
Screening CCCN1C2CCCC1CC(NC(=O)Nc1cccc(C(C)=O)c1)C2 (configuration not stated) returned KCNH2 WT inh inactive, FBPA coupling cs inactive, USP1 inh inactive, KCNH2 3.1 inh inactive and Giardia killer inactive.
Screening OCCC1CN(Cc2ccc(-n3cccn3)cc2)CCN1Cc1ccccc1 (configuration not stated) returned KCNH2 WT inh inactive, FBPA coupling cs inactive, USP1 inh inactive, KCNH2 3.1 inh inactive and Giardia killer inactive.
For O=C1CCCC2=C1C(c1ccc(Cl)cc1)N=C(Nc1nc3ccccc3o1)N2 (configuration not stated) the results were Giardia killer inactive.
`O=C(NCc1cccc(F)c1)c1ccc(NC(=O)c2nsc3ccccc23)cc1` gave USP1 inh inactive.
Cc1ncc([N+](=O)[O-])n1CCOC(=O)c1ccccc1 was read as KCNH2 WT inh inactive, FBPA coupling cs inactive, USP1 inh inactive, KCNH2 3.1 inh inactive and Giardia killer -99.8.
For CS(=O)(=O)N1CCN(c2ccc([N+](=O)[O-])c3cccnc23)CC1 the results were KCNH2 WT inh inactive, FBPA coupling cs inactive, USP1 inh inactive, KCNH2 3.1 inh inactive and Giardia killer -82.0.
Screening Brc1cc2c(cc1Br)OCCOCCOCCOCCO2 returned KCNH2 WT inh inactive, FBPA coupling cs inactive, USP1 inh inactive, KCNH2 3.1 inh inactive and Giardia killer inactive.
`CCOC(=O)c1c(C)oc2c1c1c(c3ccccc32)OCN(Cc2ccccn2)C1` gave KCNH2 WT inh inactive, FBPA coupling cs -37, USP1 inh inactive, KCNH2 3.1 inh inactive and Giardia killer inactive.
For CCc1cc2c(=O)n(Cc3ccco3)c(SCC(=O)N3CCCc4ccccc43)nc2s1 the results were KCNH2 WT inh inactive, FBPA coupling cs inactive, USP1 inh inactive, KCNH2 3.1 inh -77 and Giardia killer inactive.
Screening CCOc1ccc(Nc2c(S(=O)(=O)c3ccccc3)cnc3ccc(CC)cc23)cc1 returned USP1 inh inactive.
Screening O=C1[C@@H]2[C@H]3[C@H](O)[C@H](O)C/C(=N/OC[C@@H](O)COCc4ccco4)[C@H]3CC[C@H]2C(=O)N1c1ccc(F)cc1F returned FBPA coupling cs -30.4.
O=c1ccc2c(-c3ccccc3)c3ccc(O)cc3oc-2c1 was read as KCNH2 WT inh inconclusive, FBPA coupling cs inactive, USP1 inh 3.55µM, KCNH2 3.1 inh inactive and Giardia killer inactive.
Screening CCCCn1cnc2c(SCc3ccc(Br)cc3)nc(N)nc21 returned KCNH2 WT inh inactive, USP1 inh inactive, KCNH2 3.1 inh inactive and Giardia killer inactive.
